NLRP3 yeast inh: NALP3 inflammasome inhibitors in reconstituted yeast, primary screen, luminescence, uHTS; Yeast reconstituted NLRP3/ASC/caspase-1, beta-gal luminescence, 24 h; inhibition, % at 10 µM; 330,000 compounds, 0.39% hits; AID 2825, 2010;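 active = inhibition of 50% or more; inactive = inhibition below 50%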;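 note: plate controls were induced DMSO wells for no effect and uninduced yeast grown without galactose for full effect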
tim23-1 inh: growth inhibitors of tim23-1 mutant yeast, primary screen, luminescence, uHTS. 330,000 compounds, 1.3% hits. S. cerevisiae tim23-1 growth, BacTiter-Glo luminescence, 24 h. inhibition, % at 20 µM. AID 463212, 2010;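 active = growth inhibition of the mutant yeast at or above 50%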;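 note: temperature-sensitive mutant grown at 25 °C; plate controls were DMSO-treated mutant yeast for no effect and medium wells lacking yeast for full effect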
V-ATPase pHluor: regulators of yeast V-ATPase proton pumping, primary screen, pHLuorin cytosolic pH fluorescence. S. cerevisiae. 350,000 compounds, 0.37% hits. response, % at 10 µM; in the data active = response mostly above about 7.3%, no sharp cut-off; inactive = mostly below about 5.4%; note: actives read high
TIM10 inh: growth inhibitors of isogenic TIM10 control yeast, primary screen, counter-screen for tim10-1 yeast inhibitor project, luminescence, uHTS. 330,000 compounds, 1.4% hits. S. cerevisiae TIM10 strain growth, BacTiter-Glo luminescence, 24 h. inhibition, % at 10 µM;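 active = inhibition of 40% or more at the single tested concentration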;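 note: wild-type TIM10 isogenic control strain grown at permissive 25 °C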
NALP1 yeast inh: NALP1 inflammasome inhibitors in reconstituted yeast, colorimetric, S. cerevisiae, triplicate retest; 280,000 compounds, 0.61% hits; inhibition, % at 10 µM; AID 2071, 2009; S. cerevisiae NALP1/ASC/caspase-1 growth, X-gal OD620, 72 h; in the data active = inhibition mostly above about 24%, no sharp cut-off; inactive = mostly below about 32%
tim10-1 inh: growth inhibitors of tim10-1 mutant yeast, primary screen, luminescence, uHTS. S. cerevisiae tim10-1 ts strain growth, BacTiter-Glo, 24 h. inhibition, % at 20 µM. 330,000 compounds, 2.2% hits. AID 463190, 2010;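 active = inhibition of at least 40%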;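 note: mutant grown at 25 °C; 0% = DMSO wells with yeast and 100% = wells holding no yeast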
tim10-1 conf: growth inhibitors of tim10-1 mutant yeast, confirmation, single concentration, luminescence, S. cerevisiae; AID 463213, 2010; inhibition, % at 20 µM; shares compounds with tim10-1 inh; S. cerevisiae tim10-1 ts strain growth, BacTiter-Glo, 24 h; 7,400 compounds, 56% hits;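 active = inhibition of yeast growth at or above a set limit in either of two repeat tests at 20 µM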;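 note: tim10-1 mutant grown at permissive 25 °C to find synthetic lethal compounds; 0% = DMSO yeast wells and 100% = medium wells without yeast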
TIM10 conf: growth inhibitors of wild-type TIM10 yeast, confirmation, counter-screen for tim10-1 synthetic lethality project, single concentration, luminescence, S. cerevisiae; shares compounds with TIM10 inh; S. cerevisiae tim10 strain growth, BacTiter-Glo luminescence, 24 h; inhibition, % at 10 µM; 4,600 compounds, 63% hits; AID 463215, 2010;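 active = inhibition of yeast growth at or above a set limit in either of two replicates at 10 µM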;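 note: this counterscreen used the strain with wild-type TIM10; 0% = yeast with DMSO and 100% = medium wells lacking yeast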
An asterisk follows results filed as active; nt = no result given. Shown are actives, neighbours in structure and some others; about 4.2% of the full set was active somewhere.

SMILES	NLRP3 yeast inh	tim23-1 inh	V-ATPase pHluor	TIM10 inh	NALP1 yeast inh	tim10-1 inh	tim10-1 conf	TIM10 conf
CC(C)(C)[C@H]1C=C(C(=O)O)O[C@@H](OCc2ccc(CO)cc2)C1	0	12	1	-4	nt	8	nt	nt
NC(=O)c1ccsc1NC(=O)c1ccc2c(c1)CCCC2	30	50	-3	56*	34	46*	20	37*
CC(C)(C)NC(=S)NC(=O)C12CCC3CC(CC(C3)C1)C2	28	34	1	49*	8	44*	32*	36*
c1ccc2c(c1)[nH]c1c3ccccc3sc21	29	31	1	22	14	18	nt	nt
COc1ccccc1OCC(=O)N/N=C/C=C/c1ccc([N+](=O)[O-])o1	-9	46	-2	48*	48	67*	84*	51*
CC(/C=N/n1c(-c2ccccc2)n[nH]c1=S)=C\c1ccco1	21	48	3	44*	30	42*	13	41*
CCOC(=O)c1ccc2c(c1)n(CC)c(/C=C/N(C)c1ccccc1)[n+]2CC	-2	-18	-3	1	15	2	nt	nt
CCN1CCN(Cc2c(O)ccc3c2O/C(=C\C=C\c2ccccc2)C3=O)CC1	-4	-2	6	6	17	35	nt	nt
C=C1CCC[C@]2(C)C[C@H]3OC(=O)C(CN4CC(C)OC(C)C4)[C@H]3C[C@@H]12 (some centres undefined)	17	43	5	40*	-6	42*	31*	37*
CCOC(=O)/C=C/C(=O)OCC(=O)Nc1ccc(OC)c(Cl)c1	24	40	0	44*	35	53*	41*	36*
Cc1cc(/C=N/n2c(COc3ccccc3C)nc3ccccc3c2=O)c(O)c([N+](=O)[O-])c1	25	32	0	43*	17	41*	29	26
Cc1ccc([C@@H]2CC(=O)[C@@H]3CN(S(=O)(=O)c4ccc(C)cc4)[C@H](c4ccccc4)C[C@@H]3N2S(=O)(=O)c2ccc(Cl)cc2)cc1	nt	nt	-1	nt	nt	nt	nt	nt
Oc1cccc(/C=N/N(Cc2ccccc2)c2ccccc2)c1	-11	36	2	48*	-20	53*	26	41*
COCCCN1C(=O)/C(=C\c2ccc3c(c2)OCO3)C(C(=O)OC)=C1C	19	41	0	18	4	20	nt	nt
Cc1cccc2sc(N(CCCN(C)C)C(=O)c3ccc(S(=O)(=O)N4CCc5ccccc5C4)cc3)nc12	11	20	-1	40*	28	41*	16	22
O=C(Nc1nc2nc(-c3ccccc3)cc(-c3ccccc3)n2n1)c1ccco1	41	39	3	60*	40	43*	27	14
N/N=C(/Cc1nc2ccccc2[nH]1)c1ccc([N+](=O)[O-])cc1	-13	28	-1	51*	-14	42*	50*	58*
COc1ccc(-c2cc(C(=O)N3CCN(C(c4ccccc4)c4ccccc4)CC3)no2)cc1OC	14	33	1	56*	3	51*	60*	45*
COc1ccc(C)cc1S(=O)(=O)N(CC(=O)Nc1cccc([N+](=O)[O-])c1)c1ccccc1	12	28	1	3	8	17	nt	nt
CO/N=C/c1ccc(Sc2ccccc2N)c([N+](=O)[O-])c1	2	29	-1	44*	7	49*	35*	25
CCc1cccc(C)c1NC(=S)NCc1ccc2[nH]c(C)cc2c1	2	49	3	48*	17	51*	25	37*
CCCC1CC(C)(c2csc(Nc3ccc(OCC)cc3)n2)OC1=O (centres undefined)	-1	48	-2	48*	13	40*	30	46*
CC(=O)c1cccc(NC(=O)N2C3CCCC2CC(NC(=O)C2CC2)C3)c1 (centres undefined)	10	3	2	-10	6	-5	nt	nt
O=C(NCCN1CCCC1)C(c1ccccc1)c1ccccc1	9	-45	3	-14	34	-17	nt	nt
N#CC1(C#N)CC(C=O)=C(N)C1(C#N)CC(=O)C12CC3CC(CC(C3)C1)C2 (centres undefined)	-8	48	1	48*	60	40*	48*	40*
SMILES	NLRP3 yeast inh	tim23-1 inh	V-ATPase pHluor	TIM10 inh	NALP1 yeast inh	tim10-1 inh	tim10-1 conf	TIM10 conf
O=c1oc2ccccc2c(O)c1/C=C1\C=Nc2ccccc21	13	-4	9	69*	6	65*	72*	-7
O=S(=O)(c1cccc(-c2nc3ccccc3s2)c1)N1CCCC1	-99	47	-5	44*	12	48*	34*	42*
C=CCN1C(=O)C2C(C(=O)NC3CCCC3)C3C=CC2(O3)C1C(=O)NC1CCCC1 (centres undefined)	-5	-3	-2	-8	8	6	nt	nt
COc1cccc(CNS(=O)(=O)c2ccccc2Br)c1OC	nt	nt	2	nt	nt	nt	nt	nt
COc1cccc(/C=c2\sc3nc(-c4cccs4)nn3c2=O)c1OC	-12	37	3	51*	13	42*	33*	1
S=c1nc(Cc2ccc(Cl)cc2)[nH]c2ccccc12	30	7	-1	14	4	34	nt	nt
Cn1c(-c2c(N)n(CCc3ccccc3)c3nc4ccccc4nc23)nc2ccccc21	0	6	-2	-13	18	-29	nt	nt
CCN(CC)CCCNC(=O)CCc1c(C)n(CC)c2cc(-c3ccccc3OC)nn2c1=O	9	-5	-1	3	22	-3	nt	nt
O=C(c1ccco1)N1CCN(C2CC(=O)N(c3ccc(F)c(Cl)c3)C2=O)CC1 (centres undefined)	-1	5	2	-5	1	5	nt	nt
CN(C)c1ccc(/C=N/NC(=S)NCc2ccccc2)cc1	23	26	-4	55*	-1	43*	32*	44*
CCOc1ccccc1-c1nc2c(s1)CCc1onc(-c3ccc(OC)cc3)c1-2	-2	4	-1	2	nt	6	nt	nt
Cc1nn(CC(=O)Nc2cccnc2)c(C)c1[N+](=O)[O-]	-3	2	-2	-10	24	6	nt	nt
COc1ccc(S(=O)(=O)NCc2ccccn2)cc1	10	-14	-1	-1	14	3	nt	nt
CC(NC(=O)c1ccnn1C)C1CCCO1 (centres undefined)	-7	-5	-1	3	6	-5	nt	nt
CCS(=O)(=O)N1Cc2ccccc2CC1C(=O)NC(C)C12CC3CC(CC(C3)C1)C2 (centres undefined)	20	35	-8	47*	26	41*	30*	-17
Cc1ccc(S(=O)(=O)NCCc2nnc3ccc(N4CCOCC4)nn23)cc1	nt	nt	0	nt	nt	nt	nt	nt

Assay outcomes from PubChem BioAssay.
